ELG1 repair inh = qHTS screen for small molecules that inhibit ELG1-dependent DNA repair in human embryonic kidney (HEK293T) cells expressing luciferase-tagged ELG1. HEK293T ELG1-luciferase reporter, luminescence, 16 h; DNA damage induced by 5-fluorouridine. Potency, µM (highest dose often 46.1 µM), inactives show at the highest dose activity change, negative = inhibition, hits mostly inhibitors. 330,000 tested, 2.3% active. AID 504467, 2011; also: nearly all actives have a fitted effect of over 55% in size
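Step one: seed 2,000 cells per well. Step two: pin-transfer compound or DMSO alongside 5-fluorouridine. Step three: incubate 16 hr, 37 °C, 5% CO2. Step four: add ONE-Glo, wait 30 min, read luminescence.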
DT40 TDP1 no CPT = qHTS for Inhibitors of human tyrosyl-DNA phosphodiesterase 1 (TDP1): qHTS in cells in absence of CPT | DT40 Tdp1-/- hTDP1 cells, no CPT, ATP luminescence, 48 h | Potency, µM (highest dose often 46.2 µM), inactives show at the highest dose activity change, negative = growth inhibition, usual class: inhibitors | 420,000 tested, 15% active; also: nearly all actives have a fitted effect of over 55% in size
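Stably hTDP1-transfected Tdp1-null chicken DT40 cells were treated with library compounds minus camptothecin and grown for at least 48 hr at 37 °C, after which cellular ATP was quantified by luminescence.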
VP16 counter = VP16 counterscreen qHTS for inhibitors of ROR gamma transcriptional activity. AID 2546, 2010. Potency, µM (doses to about 53.6 µM), without a hit: at the highest dose activity, negative = inhibition, actives largely listed as inhibitors. Drosophila S2 Gal4-VP16 UAS-luciferase, luminescence, 20 h. 310,000 tested, 3.5% active;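 also: Gal4-VP16 expression switched on by copper sulfate through the metallothionein promoter; nearly all actives have a fitted effect of over 50% in size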
RORgamma inh = qHTS for inhibitors of ROR gamma transcriptional activity | Nuclear receptor ROR-gamma (Mus musculus), P51450 | Drosophila S2 Gal4-RORgamma UAS-luciferase reporter, 20 h | Potency, µM (series often up to 53.6 µM), for the others: top-dose activity change, negative = inhibition, actives largely listed as inhibitors | 310,000 tested, 5.4% active | AID 2551, 2010; also: nearly all actives have a fitted effect of over 60% in size
Target sequence (P51450 whole entry, looked up, the tested form may be a part): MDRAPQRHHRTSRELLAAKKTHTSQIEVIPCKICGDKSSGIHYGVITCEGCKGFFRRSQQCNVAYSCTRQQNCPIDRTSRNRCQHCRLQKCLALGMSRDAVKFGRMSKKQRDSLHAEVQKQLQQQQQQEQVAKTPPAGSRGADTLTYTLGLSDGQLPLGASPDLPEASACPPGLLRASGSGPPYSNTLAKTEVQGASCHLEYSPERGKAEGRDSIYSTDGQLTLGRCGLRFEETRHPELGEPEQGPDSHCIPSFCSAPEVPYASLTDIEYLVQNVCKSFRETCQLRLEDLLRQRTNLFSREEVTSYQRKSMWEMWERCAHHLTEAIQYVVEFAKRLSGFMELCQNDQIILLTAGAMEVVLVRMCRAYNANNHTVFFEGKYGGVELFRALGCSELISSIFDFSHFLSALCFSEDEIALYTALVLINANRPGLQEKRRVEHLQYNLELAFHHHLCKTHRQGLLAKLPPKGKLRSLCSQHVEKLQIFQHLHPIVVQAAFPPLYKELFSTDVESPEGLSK
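Stable Schneider cell line, Gal4 DNA-binding domain fused to ROR gamma, UAS-luciferase. Cmpd 1 hr RT → CuSO4 700 uM final → 20 hr RT → luciferase reagent 10 min → luminescence.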
12-LOX inh = Primary qHTS assay for inhibitors of human arachidonate 12S-lipoxygenase (ALOX12): Round 2. Polyunsaturated fatty acid lipoxygenase ALOX12 (Homo sapiens), P18054. purified 12hLO, xylenol orange hydroperoxide absorbance. Potency, µM (top dose mostly 108 µM), inactives show top-dose activity change, negative = inhibition, hits mostly inhibitors. 580,000 tested, 1.1% active. AID 1671190, 2021
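Purified human 12hLO (150 nM final) in 25 mM Hepes, 0.01% Triton X-100, pH 7.0 was preincubated 15 min at room temperature with compound. Then 40 uM arachidonic acid was added, 30 min. Hydroperoxide was read by Fe-XO absorbance ratio 573/405 nm.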
DT40 TDP1 CPT = qHTS for Inhibitors of human tyrosyl-DNA phosphodiesterase 1 (TDP1): qHTS in cells in presence of CPT; chicken DT40 Tdp1-/-;hTDP1 cells + 20 nM CPT, ATP luminescence, 48 h; Potency, µM (doses to about 46.2 µM), inactives show at the highest dose activity change, negative = growth inhibition, usual class: inhibitors; 420,000 tested, 12% active; AID 686979, 2013; also: nearly all actives have a fitted effect of over 55% in size
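Cell growth measured by CellTiter-Glo luminescence after a minimum 48 h, 37 C compound exposure with 20 nM CPT in Tdp1-knockout DT40 cells stably expressing hTDP1, seeded 400/well; qHTS titration format.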
Starred values were filed as active, the others as inactive; i = inactive; ? = inconclusive; nt = not tested or not shown; [ ] = another dose, or the depositor's remark. Sampled rows, rich in hits. Any-hit rate of the full collection: about 15%. Calls follow the shape of the dose curve; as a rule, active = well fitted curve in the direction sought with a large enough effect; inconclusive = small, poorly fitted or top-dose-only effect, or another doubt; inactive = no such curve, though single readings can be large; an effect the other way counts as inactive or inconclusive. % is scaled to controls: 0 for no effect and ±100 for the full control effect; potency is read from the fitted curve at half-maximal effect.

SMILES | ELG1 repair inh | DT40 TDP1 no CPT | VP16 counter | RORgamma inh | 12-LOX inh | DT40 TDP1 CPT
COc1cccc(C(CNC(=O)C2CCN(S(=O)(=O)c3ccc4ccccc4c3)CC2)N(C)C)c1 (configuration not stated) | nt | nt | nt | nt | 8% | nt
COc1ccc(CN(C)C(=O)Cc2ccc(S(=O)(=O)N3CCOCC3)s2)cc1OC | -4% | ? | nt | nt | 14% | -3%
O=C(Nc1cccc(Cl)c1)c1cc(-c2cccc(O)c2)on1 | nt | nt | nt | nt | -19% | nt
CC(C)(C)OC(=O)N1CCC(c2c(C(=O)NCCc3ccccc3)cnn2-c2ccc(F)cc2F)CC1 | nt | 18µM* | nt | nt | 0% | 21µM*
CCN(Cc1ccccc1)c1cc2c(c3c1ccn3C)C1CCC2C1 (configuration not stated) | nt | 23µM* | nt | nt | ? | 23µM*
O=C(N[C@@H]1c2ccccc2C[C@@H]1O)c1cc(COc2ccccc2F)[nH]n1 | nt | nt | nt | nt | 33% | nt
COc1ccccc1-c1cnn2c(NCCc3ccccc3)cc(C)nc12 | ? | ? | ? | 3% | -8% | 4%
CNC(=O)[C@@H]1CN(C(=O)c2nn(C)c3ccccc23)C[C@H]1COC | nt | nt | nt | nt | 21% | nt
Cc1cc(C)n(CCC(=O)N2C[C@@H](CO)[C@H](c3nc(C)no3)C2)n1 | nt | nt | nt | nt | 41% | nt
CC(O)C(=O)Nc1ccc(C(F)(F)F)cc1 (configuration not stated) | nt | nt | nt | nt | -6% | nt
COc1cc(Nc2nc3ccccc3nc2NS(=O)(=O)c2cccc(Cl)c2)cc(OC)c1 | nt | nt | nt | nt | -6% | nt
CCN(CC)CCN(C(=O)c1cc2ccccc2cc1OC)c1nc2ccc(F)cc2s1 | -20% | ? | -1% | ? | ? | 18µM*
CCCCCn1c(-c2ccco2)nc2nc3ccccc3nc21 | ? | ? | -10%[0.365 µM] | 23% | 35µM* | ?
COc1cccc(/C=N/NC(=O)c2ccc3nc[nH]c3c2)c1O | -4% | -30% | -11% | -25% | -5% | ?
Cc1cccc(C)c1NC(=O)CSc1nc(C)c(CC(=O)c2ccc(Br)cc2)c(C)c1C#N | -7% | ? | -2% | 15% | 0% | 21µM*
N#CC1C=Cc2c(ccc3ccccc23)N1C(=O)c1ccccc1 (configuration not stated) | nt | 0.92µM* | nt | nt | -20% | 0.58µM*
CC(=O)c1cn(CC(=O)NCC2CCC(C(=O)O)CC2)c2ccccc12 (configuration not stated) | nt | nt | nt | nt | -5% | nt
C[C@H](CO)N1C[C@H](C)[C@@H](CN(C)Cc2ccc(-c3ccccc3)cc2)Oc2c(NC(=O)Cc3ccccc3)cccc2C1=O | ? | 23µM* | nt | nt | nt | ?
Cn1ccc2c(-c3cccc(C=O)c3)cc3c(c21)C1CCC3C1 (configuration not stated) | nt | ? | nt | nt | -14% | 23µM*
O=C(O)CCn1cc(C(C(=O)O)N2CCN(Cc3ccncc3)CC2)c2ccc(F)cc21 (configuration not stated) | nt | nt | nt | nt | -25% | nt
CC(C)(C)OC(=O)NCCCC[C@H](NC(=O)c1[nH]cnc1C(=O)N[C@@H](Cc1ccccc1)C(=O)OCc1ccccc1)C(=O)OC(C)(C)C | -5% | ? | nt | nt | -2% | ?
CCN(CC)S(=O)(=O)c1cc(NC(=O)CSCc2c(C)noc2C)ccc1C | ? | ? | nt | nt | 2% | ?
Cc1csc(CNC(=O)c2ccc3cc[nH]c3c2)n1 | nt | nt | nt | nt | -37% | nt
C=CCSC1=N/C(=C\c2cc(OCC)c(OC(C)=O)c([N+](=O)[O-])c2)C(=O)S1 | -7% | ? | ? | -3% | ? | 16µM*
CCN(CC)CCCn1c2c(c(SCC(=O)Nc3cc(OC)cc(OC)c3)nc1=O)CCC2 | 5% | 18µM* | nt | nt | -20% | ?
SMILES | ELG1 repair inh | DT40 TDP1 no CPT | VP16 counter | RORgamma inh | 12-LOX inh | DT40 TDP1 CPT
COc1ccc(OC)c(/C=C/c2ccc3ccccc3[n+]2C)c1 | nt | 2µM* | nt | nt | nt | 2µM*
COc1ccc(Cl)cc1NS(=O)(=O)c1cc(Br)cc2c1N(C(=O)C1CC1)CC2 | nt | ? | nt | nt | 0% | ?
O=C(c1ccccc1F)N1N=C(c2ccsc2)CC1c1ccc2nccnc2c1 (configuration not stated) | nt | nt | nt | nt | 16% | nt
COc1ccc(C(=C(Cl)Cl)c2ccc(OC)cc2)cc1 | nt | nt | nt | nt | -7% | nt
O=C(NCC1CCCN1S(=O)(=O)c1cccs1)C(=O)Nc1ccccc1F (configuration not stated) | nt | ? | nt | nt | -16% | ?
Cc1oc(-c2ccccc2Cl)nc1Cn1c(SCc2cccc(F)c2)nc2cccnc21 | nt | 26µM* | nt | nt | 12% | 23µM*
C/C(=N\Nc1ncc(Cl)cc1Cl)c1ccccn1 | ? | 0.026µM* | 14µM* | 0.71µM* | nt | 18µM*
Cc1oc2cc3c(C(=O)N4CCCCC4)c(C)oc3cc2c1C(=O)N1CCCCC1 | ? | 18µM* | ? | 2µM* | 0% | ?
CCOC(=O)C(CC)n1nc(C)c2c(C)n(-c3ccc(C)cc3)nc2c1=O (configuration not stated) | nt | 16µM* | nt | nt | -28% | 18µM*
C[C@@H]1CN([C@H](C)CO)C(=O)c2cc(NC(=O)Nc3ccc(F)cc3)ccc2O[C@H]1CN(C)C(=O)Nc1ccc(C(F)(F)F)cc1 | ? | 21µM* | nt | nt | nt | 16µM*
S=c1[nH]c(-c2ccc(Br)cc2)cn1CCc1ccccc1 | 2% | 1% | 20%[10 µM] | 6.3µM* | 473% | 2%
COc1ccccc1N1CCN(C(=O)c2ccc3nc(-c4ccco4)c(-c4ccco4)nc3c2)CC1 | 7.3µM* | 21µM* | 18% | -20% | ? | ?
Cc1ncsc1CN1CC(Oc2cccc(C(=O)N3CCOCC3)c2)C1 | nt | nt | nt | nt | 29% | nt
Cc1cccn2c(/C=N/OCc3ccc(F)cc3)c(-c3ccc(Cl)cc3)nc12 | 3% | ? | -8% | -22% | 1% | ?
